Reference: PubChem BioAssay (Tox21)
A number with no mark means an inactive call. Inconclusive results are not listed. Entries that show only a call come without a potency. Calls of active or inactive are those of the source. Unless noted, calls come from the whole dose curve; as a rule, active = well fitted curve in the direction sought with a large enough effect in the repeat runs; inconclusive = weak or mixed curves; inactive = no such curve, though single readings can be large; an effect the other way counts as inactive or inconclusive.

Legend:
[1] = qHTS assay to identify small molecule agonists of H2AX (AID 1224845; active = well fitted activation curve with a large enough effect in the signal ratio in the repeat runs, not every such curve was filed as active; the % refers to the signal ratio)
In short: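 Phospho-H2AX Ser139 measured by HTRF (ex 320 nm; em 665 and 620 nm) after 24 hr antibody incubation. Compounds, 15 concentrations, 0.76% DMSO, were applied to CHO-K1 cells for 3hr at 37C before lysis.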

[2] = qHTS assay to identify small molecule agonists of the hypoxia (HIF-1) signaling pathway (AID 1224846; active = well fitted activation curve with a large enough effect in the signal ratio in the repeat runs, not every such curve was filed as active; the % refers to the signal ratio)
In short: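 Agonist mode reporter screen. ME-180 cells stably expressing bla under HRE control received test compounds in DMSO for 17 hrs (37C, 5% CO2), and beta-lactamase activity was then detected with the CCF4-AM FRET substrate.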

[3] = qHTS assay to identify small molecule agonists of H2AX - cell viability counter screen (AID 1224847; calls by dose curve; note: nearly all actives have a fitted effect of over 30% in size; note: potency is the fitted concentration of half-maximal effect)
In short: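 CHO-K1 wt, 1000 cells/well, o/n 37C; cpds 15 conc, 3 h 37C, 0.76% DMSO; CellTiter-Glo, 30 min RT, luminescence.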

[4] = qHTS assay to identify small molecule agonists of the estrogen related receptor (ERR) signaling pathway from Tox21 library (AID 1224849; calls by dose curve; note: nearly all actives have a fitted effect of over 15% in size); conditions: ERR reporter cell line, ONE-Glo luciferase, 18 h; at 92.4 µM (top of the series) unless noted
In short: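 Quantitative HTS in agonist format: NTP ERR cell line, compounds transferred in DMSO after 6 h plating, 18 h incubation at 37 C, ONE-Glo luminescence endpoint.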

[5] = qHTS RealTime-Glo MT Cell Viability Assay in HepG2 cells - 24 hour (AID 1224867); note: nearly all actives have a fitted effect of over 50% in size; note: potency is the fitted concentration of half-maximal effect
In short: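 Cells + NanoLuc/prosubstrate dispensed (600 cells/well) → 5 h at 37 C/5% CO2 → compounds in DMSO transferred → 40 h incubation at 37 C, luminescence read at 0, 8, 16, 24, 32, 40 h.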

[6] = qHTS RealTime-Glo MT Cell Viability Assay in HEK293 cells - 32 hour (AID 1224868); note: nearly all actives have a fitted effect of over 50% in size; note: potency is the fitted concentration of half-maximal effect
In short: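 Tox21 10K qHTS, HEK293, 600 cells/well, RealTime-Glo reagent co-dispensed with cells; 5 h preincubation, compound by pintool, 37 C, luminescence at 0–40 h.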

[7] = A CellTox Green Cytotoxicity Assay to monitor cytotoxicity in HEK293 cells - 0 hour (AID 1224869); note: nearly all actives have a fitted effect of over 50% in size
In short: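 Dead-cell fluorescence measured kinetically: asymmetric cyanine dye, HEK293, 600 cells/well, 5 h settle, 23 nL cpd/DMSO, 37 C, reads 0–40 h every 8 h.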

[8] = qHTS RealTime-Glo MT Cell Viability Assay in HepG2 cells - 40 hour (AID 1224870); note: nearly all actives have a fitted effect of over 50% in size; note: potency is the fitted concentration of half-maximal effect
In short: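 Real-time viability: cells seeded at 600 per well together with NanoLuc and cell-permeant prosubstrate, compounds added after 5 h incubation. Luminescence tracked at 0, 8, 16, 24, 32 and 40 h of exposure.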

[9] = qHTS assay to identify small molecule agonists of the hypoxia (HIF-1) signaling pathway - cell viability counter screen (AID 1224844; calls by dose curve; note: nearly all actives have a fitted effect of over 50% in size; note: potency is the fitted concentration of half-maximal effect)
In short: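 Viability counter screen: HRE-bla ME-180 cells plated 5 hrs before compound addition, treated 17 hrs at 37C and 5% CO2, then CellTiter-Glo added after the FRET reporter read; luminescence after 30 min.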

[10] = qHTS assay to identify small molecule antagonists of the estrogen related receptor (ERR) signaling pathway from Tox21 library (AID 1224848); note: nearly all actives have a fitted effect of over 50% in size; note: potency is the fitted concentration of half-maximal effect
In short: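 Luciferase luminescence (ONE-Glo, 30 min room temperature) was the read-out. Cells of the NTP-supplied ERR line, 2,000 per well, were given 6 h at 37 C before compound addition in DMSO and 18 h exposure at 37 C.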

SMILES: CCN(CC)CCOc1ccccc1C(=O)CCc1ccccc1
- Potency [1]: inactive
- outcome [2]: inactive
- Potency [3]: inactive
- activity change, positive = activation [4]: -25.9% [at 42.5 µM]
- Potency [5]: inactive
- Potency [6]: 12 µM (active)
- Potency [7]: inactive
- Potency [8]: inactive

SMILES: COc1cc(S(=O)(=O)Nc2ccccc2)c(OC)cc1N
- Potency [9]: inactive
- outcome [2]: inactive
- Potency [3]: inactive
- Potency [6]: inactive
- Potency [7]: inactive
- Potency [8]: inactive

SMILES: COC(=O)C1=C(C)NC(C)=C(C(=O)OC(C)(C)CN(C)CCC(c2ccccc2)c2ccccc2)C1c1cccc([N+](=O)[O-])c1 (stereo not given)
- Potency [9]: inactive
- Potency [3]: inactive
- Potency [10]: 13.3 µM (active)
- activity change, positive = activation [4]: -45.4% [at 42.5 µM]
- Potency [6]: inactive
- Potency [7]: inactive

SMILES: O=[N+]([O-])C1(Br)COCOC1
- Potency [9]: 38.9 µM (active)
- Potency [3]: 113 µM (active)
- activity change, positive = activation [4]: -12.2%
- Potency [5]: 54.9 µM (active)
- Potency [6]: 34.7 µM (active)
- Potency [7]: inactive
- Potency [8]: 49 µM (active)

SMILES: O=C(/C=C/c1ccc([N+](=O)[O-])cc1)c1ccccc1
- Potency [9]: 24.6 µM (active)
- Potency [3]: inactive
- Potency [6]: 24.6 µM (active)
- Potency [7]: inactive

SMILES: CC1CCC(C(C)CS)CC1S (stereo not given)
- Potency [9]: 54.9 µM (active)
- Potency [3]: inactive
- Potency [10]: inactive
- activity change, positive = activation [4]: 4.8%
- Potency [5]: inactive
- Potency [6]: inactive
- Potency [7]: inactive
- Potency [8]: inactive

SMILES: O=C(CCS)OCC(COC(=O)CCS)(COC(=O)CCS)COC(=O)CCS
- Potency [1]: inactive
- Potency [3]: inactive
- Potency [5]: inactive
- Potency [7]: inactive
- Potency [8]: inactive

SMILES: O[C@@H](CNC[C@H](O)[C@H]1CCc2cc(F)ccc2O1)[C@@H]1CCc2cc(F)ccc2O1
- Potency [9]: 23.9 µM (active)
- outcome [2]: inactive
- activity change, positive = activation [4]: -67.5% [at 42.5 µM]
- Potency [5]: 16.9 µM (active)
- Potency [6]: 19 µM (active)
- Potency [7]: inactive
- Potency [8]: 15.1 µM (active)

SMILES: COC(=O)Nc1nc2ccc(C(=O)C3CC3)cc2[nH]1
- Potency [1]: inactive
- outcome [2]: inactive
- Potency [3]: inactive
- Potency [5]: inactive
- Potency [7]: inactive
- Potency [8]: inactive

SMILES: CCN(CC)C(=O)/C(C#N)=C/c1cc(O)c(O)c([N+](=O)[O-])c1
- Potency [9]: inactive
- Potency [3]: inactive
- Potency [5]: inactive
- Potency [7]: inactive
- Potency [8]: inactive

SMILES: CCN(CC)C(=O)N1CCN(C)CC1
- Potency [9]: inactive
- Potency [3]: inactive
- Potency [10]: inactive
- activity change, positive = activation [4]: 6.11% [at 42.5 µM]
- Potency [5]: inactive
- Potency [7]: inactive
- Potency [8]: inactive

SMILES: CC(C)C(O)C(C)(C)CO (stereo not given)
- outcome [2]: inactive
- Potency [3]: inactive
- Potency [10]: 0.891 µM (active)
- activity change, positive = activation [4]: -71.7%
- Potency [5]: inactive
- Potency [7]: inactive
- Potency [8]: inactive

SMILES: CC(C)(C)S
- Potency [1]: inactive
- outcome [2]: inactive
- Potency [3]: inactive
- Potency [10]: inactive
- activity change, positive = activation [4]: 4.53%
- Potency [5]: inactive
- Potency [6]: inactive
- Potency [7]: inactive
- Potency [8]: inactive

SMILES: CCCCCCCCCCCCCOS(=O)(=O)O
- Potency [3]: inactive
- Potency [5]: inactive
- Potency [7]: inactive
- Potency [8]: inactive

SMILES: CNc1c2c(nn1C)CCCC2
- Potency [9]: inactive
- Potency [3]: inactive
- Potency [5]: inactive
- Potency [7]: inactive
- Potency [8]: inactive

SMILES: CCCCCCCCCCCSCC(=O)O
- Potency [1]: inactive
- outcome [2]: inactive
- Potency [3]: inactive
- activity change, positive = activation [4]: -19.7%
- Potency [5]: inactive
- Potency [6]: inactive
- Potency [7]: inactive
- Potency [8]: inactive

SMILES: O=C(C(=O)c1ccco1)c1ccco1
- Potency [9]: inactive
- outcome [2]: inactive
- Potency [3]: inactive
- Potency [5]: inactive
- Potency [7]: inactive
- Potency [8]: inactive

SMILES: O=C(O)c1cccc(Oc2ccccc2)c1
- Potency [9]: inactive
- outcome [2]: inactive
- Potency [10]: inactive
- activity change, positive = activation [4]: -1.12%
- Potency [5]: inactive
- Potency [6]: inactive
- Potency [7]: inactive
- Potency [8]: inactive

SMILES: CC(=O)OCC(=O)[C@@]1(OC(C)=O)[C@@H](C)C[C@H]2[C@@H]3C[C@H](F)C4=CC(=O)C=C[C@]4(C)[C@@]3(F)[C@@H](O)C[C@@]21C
- Potency [1]: inactive
- Potency [3]: inactive
- Potency [5]: inactive
- Potency [6]: inactive
- Potency [7]: inactive
- Potency [8]: inactive

SMILES: CCN(Cc1cccc(S(=O)(=O)O)c1)c1ccc(C(=C2C=CC(=[N+](CC)Cc3cccc(S(=O)(=O)O)c3)C=C2)c2ccccc2S(=O)(=O)[O-])cc1
- outcome [2]: inactive
- Potency [3]: 25.4 µM (active)
- Potency [10]: 15.4 µM (active)
- activity change, positive = activation [4]: -48.9% [at 42.5 µM]
- Potency [5]: inactive
- Potency [6]: inactive
- Potency [7]: inactive
- Potency [8]: inactive

SMILES: CCN(Cc1cccc(S(=O)(=O)O)c1)c1ccc(C(=C2C=CC(=[N+](CC)Cc3cccc(S(=O)(=O)O)c3)C=C2)c2ccc(O)cc2S(=O)(=O)[O-])cc1
- outcome [2]: inactive
- Potency [3]: 19.4 µM (active)
- Potency [10]: 16.6 µM (active)
- activity change, positive = activation [4]: -59.2% [at 42.5 µM]
- Potency [5]: inactive
- Potency [6]: inactive
- Potency [7]: inactive
- Potency [8]: inactive

SMILES: O=C(c1ccccc1)c1ccc(O)cc1
- Potency [9]: inactive
- outcome [2]: inactive
- activity change, positive = activation [4]: -59.8%
- Potency [5]: inactive
- Potency [6]: inactive
- Potency [7]: inactive
- Potency [8]: inactive

SMILES: COc1cc(NC(C)CCCN)c2ncccc2c1 (stereo not given)
- Potency [9]: inactive
- Potency [3]: inactive
- Potency [10]: inactive
- activity change, positive = activation [4]: -9.72% [at 42.5 µM]
- Potency [5]: inactive
- Potency [6]: inactive
- Potency [7]: inactive
- Potency [8]: inactive

SMILES: CN(C)CC/C=C1\c2ccccc2Sc2ccc(Cl)cc21
- Potency [3]: 49.2 µM (active)
- activity change, positive = activation [4]: -17.7% [at 42.5 µM]
- Potency [5]: 23.9 µM (active)
- Potency [6]: 23.9 µM (active)
- Potency [7]: inactive
- Potency [8]: 23.9 µM (active)

SMILES: Nc1ccc(N=Nc2ccc(N)cc2)cc1
- outcome [2]: inactive
- Potency [3]: inactive
- Potency [5]: inactive
- Potency [6]: inactive
- Potency [7]: inactive
- Potency [8]: inactive

SMILES: CC[C@H]1OC(=O)[C@H](C)[C@@H](O[C@H]2C[C@@](C)(OC)[C@@H](O)[C@H](C)O2)[C@H](C)[C@@H](O[C@@H]2O[C@H](C)C[C@H](N(C)C)[C@H]2O)[C@](C)(O)C[C@@H](C)/C(=N\OCOCCOC)[C@H](C)[C@@H](O)[C@]1(C)O
- Potency [1]: inactive
- outcome [2]: inactive
- Potency [3]: inactive
- activity change, positive = activation [4]: -14.4% [at 42.5 µM]
- Potency [5]: inactive
- Potency [6]: inactive
- Potency [7]: inactive
- Potency [8]: inactive

SMILES: Cc1cccc(C)c1NC(=O)c1cc(S(N)(=O)=O)c(Cl)cc1O
- Potency [9]: inactive
- outcome [2]: inactive
- Potency [3]: inactive
- Potency [5]: inactive
- Potency [7]: inactive
- Potency [8]: inactive

SMILES: CC[C@H]1OC(=O)[C@H](C)[C@@H](O[C@H]2C[C@@](C)(OC)[C@@H](O)[C@H](C)O2)[C@H](C)[C@@H](O[C@@H]2O[C@H](C)C[C@H](N(C)C)[C@H]2O)[C@](C)(O)C[C@@H](C)CN(C)[C@H](C)[C@@H](O)[C@]1(C)O
- Potency [9]: inactive
- outcome [2]: inactive
- Potency [3]: inactive
- Potency [5]: inactive
- Potency [7]: inactive
- Potency [8]: inactive

SMILES: CCN(CC)CCNC(=O)c1cc(Cl)c(N)cc1OC
- Potency [9]: inactive
- Potency [3]: inactive
- Potency [5]: inactive
- Potency [6]: inactive
- Potency [7]: inactive
- Potency [8]: inactive

SMILES: COc1cc(C(C)=O)ccc1OCCCN1CCC(c2noc3cc(F)ccc23)CC1
- Potency [1]: inactive
- outcome [2]: inactive
- Potency [3]: inactive
- Potency [6]: 10.7 µM (active)
- Potency [7]: inactive
- Potency [8]: inactive

SMILES: O=NN(CCCl)C(=O)NCCCl
- Potency [9]: inactive
- Potency [3]: inactive
- Potency [10]: inactive
- activity change, positive = activation [4]: 2.54% [at 42.5 µM]
- Potency [5]: inactive
- Potency [6]: inactive
- Potency [7]: inactive
- Potency [8]: inactive

SMILES: C[C@@H]1[C@H](O)[C@@H](C)/C=C/C=C\C=C\C=C\C=C\C=C\C=C\[C@H](O[C@@H]2O[C@H](C)[C@@H](O)[C@H](N)[C@@H]2O)C[C@@H]2O[C@](O)(C[C@@H](O)C[C@@H](O)[C@H](O)CC[C@@H](O)C[C@@H](O)CC(=O)O[C@H]1C)C[C@H](O)[C@H]2C(=O)O (stereo in doubt)
- Potency [3]: inactive
- Potency [5]: inactive
- Potency [6]: inactive
- Potency [7]: inactive
- Potency [8]: inactive
